These results are taken from PubChem BioAssay AID2314 (National Center for Advancing Translational Sciences (NCATS), 2010).

About 37,000 (12%) of roughly 300,000 compounds were called active. What follows is part of a selection rich in actives, with near analogues and random picks from the rest. Unmarked numbers belong to inactive results. Rule as the data show it: active = max response mostly above about 13% (no sharp cut-off); inactive = mostly below about 14%.

The assay can be described thus: Cycloheximide Counterscreen for Small Molecule Inhibitors of Shiga Toxin. Also: read at 38.3 µM for the half of the compounds with a filed dose; 0% is about no effect. The settings on record: cell reporter, cycloheximide protein synthesis inhibition counterscreen; active compounds read high. In general terms: Counterscreens check selectivity or assay interference.
As to `O=C(Nc1ccccc1N1CCCCC1)c1cccc(F)c1`, the max response was 3.77%.

As for `COc1ccc(Cl)cc1C(=O)Nc1ccc(N(C)C(C)=O)cc1`, the max response was 34.7% (active).

Consider `COC(=O)c1cc2c(N)c(C(=O)c3ccc(Cl)cc3)sc2nc1C(OC)OC`, for which the max response is -3.14%.

As for `COc1ccc(CN2C(=O)C(C)S/C2=N/N=C/c2ccco2)cc1` (stereo unspecified), the max response is 31.9% (active).

With `Cc1ccc(OCCCC(=O)N2CCOCC2)c(C)c1`, the max response is 51.4% (active).

Take `O=[N+]([O-])c1ccc(Oc2ccc(F)cc2Br)c2ccncc12`: the max response was -2.77%.

Consider `COc1cccc(OC)c1C(=O)Nc1ccc2c(c1)n(C)c(=O)n2C`, for which the max response is -0.414%.

As for `COc1ccc(Nc2nc(-c3ccccc3)cs2)cc1`, the max response was 46.6% (active).

As for `CC(NS(=O)(=O)c1ccc(OCC(=O)N2CCCC2)cc1)c1ccccc1` (stereo unspecified), the max response was -1.86%.

In the case of `COc1ccc(NC(=O)c2sccc2SCC#N)cc1`, the max response is 40% (active).

For the compound `CNC(=O)c1cc2c(ccc3ccccc32)oc1=N`, the max response is 18.4%.

As to `CC1CCCCC1NC(=O)c1cn(C)c2ccc(S(=O)(=O)N3CCOCC3)cc2c1=O` (stereo unspecified), the max response is 1.03%.

For `CC(=O)CCS(=O)(=O)c1ccc(C)c(C)c1`, the max response is 27.6% (active).

With `Cc1cc(NS(=O)(=O)c2ccc(NC(=O)C(C)Oc3cccc(C)c3C)cc2)nc(C)n1` (stereo unspecified), the max response was -0.471%.

For the compound `Cc1ccnc(NS(=O)(=O)c2ccc(NC(=O)c3oc4ccccc4c3C)cc2)n1`, the max response was 1.07%.

For `Cn1c(=O)c2c(nc(N/N=C/c3cccs3)n2Cc2ccc(Br)cc2)n(C)c1=O`, the max response was 10.1%.

As for `COc1cc2ccccc2cc1C(=O)Nc1nc(C)c(C(C)=O)s1`, the max response is 33.8% (active).

Take `CCc1ccc(OCC(=O)N(Cc2ccccc2)C2CCS(=O)(=O)C2)cc1` (stereo unspecified): the max response was -3.33%.

With `CC(=O)N1CCCc2cc(S(=O)(=O)N3CCCC(C(=O)NCc4ccc(Cl)cc4)C3)ccc21` (stereo unspecified), the max response was -1.26%.

Turning to `Cc1nc(CN(C)C(=O)CC2C(=O)NCCN2Cc2ccc(F)cc2)cs1` (stereo unspecified), the max response was -1.31%.

As to `Cc1[nH]n(-c2ccc(Cl)cc2)c(=O)c1/C=N/n1c(C)nc2ccccc2c1=O`, the max response was -2.58%.

Turning to `S=C(NCCCc1ccccc1)Nc1ccc(Br)cc1`, the max response was 9.21%.

Regarding `O=C(CSc1n[nH]c(-c2cccnc2)n1)Nc1ccc(Cl)cc1`, the max response is 1.65%.

On to `COc1ccc(-n2ncc3c(N4CCc5ccccc54)ncnc32)cc1`, for which the max response is 49.8% (active).

Turning to `CC(=O)N1CCC(N(C(=O)Nc2ccc(Cl)cc2)C(C)C)CC1`, the max response was 9.65% (active).

On to `CC1CN(C(=O)CCC(=O)NCCCN2CCC(Cc3ccccc3)CC2)c2cc(Cl)ccc2O1` (stereo unspecified), for which the max response was -3.45%.

Regarding `O=C1c2ccccc2C(=O)N1CCC(O)C[N+](=O)[O-]` (stereo unspecified), the max response was -2.75%.

Take `O=C(COc1nsnc1N1CCOCC1)Nc1ccccc1Cl`: the max response is 8.06%.

Turning to `Cc1c(NC(=O)c2coc(=O)c(Br)c2)c(=O)n(-c2ccccc2)n1C`, the max response was 10.1%.

`O=C(c1cccnc1)N1CCN(S(=O)(=O)c2cccs2)CC1`: the max response was -2.02%.

Consider `CCCc1ccc(OCC(=O)NNC(=S)NC(=O)c2ccco2)cc1`, for which the max response was -2.62%.

Consider `Cn1cnc(S(=O)(=O)Nc2ccc3c(c2)OCCO3)c1`, for which the max response is -2.48%.

With `C=CCNC(=S)N/N=C/c1ccc(C)s1`, the max response is 31.5% (active).

Turning to `CCCc1cc(=O)[nH]c(SCC(=O)c2cc(C)n(CCC)c2C)n1`, the max response was 7.55%.

In the case of `COCCn1c(SCC(=O)N2CCCCCC2)nc2c(c1=O)SCC2`, the max response is 4.66%.

Take `Cc1cc(C)cc(NC(=O)N2CCCCCCC2)c1`: the max response is -5.05%.

With `Nc1c(-c2cccc(Cl)c2)cnn1-c1cccc([N+](=O)[O-])c1`, the max response is 17.2% (active).

Consider `O=C(NCc1ccccc1)C1=C[C@@H](C2CCCCC2)C[C@@H](OCc2ccc(CO)cc2)O1`, for which the max response was -2.03%.

For the compound `CCn1c(Cc2ccc(OC)cc2)nnc1SCC(=O)Nc1ccc(N2CCOCC2)cc1`, the max response is -3.63%.

In the case of `CC(C)CCNC(=O)C(C)N(C(=O)Cn1nnc(-c2ccc(F)cc2)n1)C1CCCC1` (stereo unspecified), the max response is -1.9%.

For the compound `CC(=O)Nc1ccc(N2CCOCC2)c(C(=O)Nc2cccc(C)c2)c1`, the max response was -4.06%.

Turning to `CC(C)OC(=O)CN1CCN(c2ccc(Cl)cc2)CC1`, the max response was -1.75%.

With `COc1cccc(/C=N/Nc2ncc(C(F)(F)F)cc2Cl)c1O`, the max response is 12.5%.

Regarding `COc1ccc(CNS(=O)(=O)c2cc(-c3cc(C)no3)ccc2C(C)C)cc1`, the max response was -0.908%.

For the compound `O=C(Nc1ccc(N2CCCC2=O)cc1)c1cncc(Br)c1`, the max response is 1.75%.

Take `CCCCOCCCNC(=O)c1ccccc1OCC`: the max response was -1.45%.

Take `COc1cccc(NC(=O)C2C(c3ccccc3)C2(Cl)Cl)c1` (stereo unspecified): the max response was 1.73%.

`CC(OC(=O)c1ccccc1OCc1ccc(Cl)cc1)C(N)=O` (stereo unspecified): the max response was 2.27%.

For `COc1cccc(NC(=O)CN(C)C(=O)/C=C/c2cc(OC)ccc2OC)c1`, the max response was -0.59%.

Take `CC(N=Cc1nc(-c2ccccc2)oc1O)c1ccccc1` (stereo unspecified): the max response is 35.7% (active).

Take `CC(C)=NN1C(=O)c2ccccc2NC1(C)C`: the max response was 37.9% (active).

`Cc1ccccc1-c1nc(C#N)c(NCc2ccco2)o1`: the max response was 8.49%.

For `O=C(CS(=O)(=O)c1ccccc1)Nc1ccc(S(=O)(=O)Nc2ccccn2)cc1`, the max response was -1.21%.

For the compound `OCCCN1c2ccccc2Nc2nnc(-c3ccccc3)cc21`, the max response was 36.8% (active).

`O=C(Nc1ccc(Br)cc1F)C1CC(=O)N(C2CCCCC2)C1` (stereo unspecified): the max response is -2.46%.

With `O=C(Nc1c2c(nn1-c1cccc(Cl)c1)CS(=O)(=O)C2)c1cccs1`, the max response is -4.62%.

For the compound `Cc1ccc(N(NC(=O)C(C)(C)O)C(=O)c2ccccc2)cc1C`, the max response is -3.59%.

For `Cc1cccc(N(C)C(=O)CN2C(=O)COc3ccc(S(=O)(=O)N4CCCCCC4)cc32)c1`, the max response is -2.56%.

On to `CC(=O)c1sc(NC(=O)c2cccc3ccccc23)nc1C`, for which the max response was 35.9% (active).

Regarding `COc1cccc(NC(=O)c2ccc(S(=O)(=O)N(C)C)cc2)c1`, the max response is 9.95%.

With `O=c1[nH]c(CSc2ccccc2)nc2c1oc1ccccc12`, the max response was -1.34%.

Take `Cc1c(NC(=O)Nc2cccc([N+](=O)[O-])c2)c(=O)n(-c2ccccc2)n1C`: the max response was 3.26%.

`N#Cc1cc([N+](=O)[O-])ccc1NCC1CCCO1` (stereo unspecified): the max response is -4.48%.

For the compound `COc1ccc(/C=N/N(C)C2=NS(=O)(=O)c3ccccc32)cc1OC`, the max response is -4.65%.

In the case of `C=CCNc1nc(N)c([N+](=O)[O-])c(NC2CCCCC2)n1`, the max response was -4.11%.

As for `COc1ccccc1OCc1ccc(C(=O)NC(C)c2ccccc2)o1` (stereo unspecified), the max response is -0.796%.

On to `C[C@H](NC(=O)C1CC(=O)N(c2ccc3c(c2)OCO3)C1)C(=O)NCc1ccco1` (stereo partly specified), for which the max response was 1.48%.

Regarding `O=C(NC1CCCCC1)C1c2ccccc2C(=O)N1Cc1ccco1` (stereo unspecified), the max response was 0.684%.

With `Cc1cccc(NC(=O)Cc2ccc(Br)cc2)n1`, the max response was 33.4% (active).

As to `CN(Cc1ccccn1)Cc1nc(-c2ccc(Cl)cc2)no1`, the max response is 20% (active).

As to `COCCCn1c(SCC(=O)NC2CCCC2)nnc1-c1ccccc1`, the max response was -2.3%.

As for `CN(C)CCNC(=O)c1[nH]nc2c1CCc1ccccc1-2`, the max response was 41.8% (active).

Turning to `CO/N=C/CC(=O)c1ccc(OC)cc1`, the max response is 49.2% (active).

As to `Cc1ccc(-c2csc(NC(=O)Cc3cccs3)n2)cc1C`, the max response is 12.4%.

For the compound `CC(=O)c1ccc(NC(=S)NC(=O)CC(C)C)cc1`, the max response was 9.98%.

In the case of `COc1ccccc1NC(=O)N1CCCC1C(=O)NCc1cccs1` (stereo unspecified), the max response is 4.62%.

`Cc1ccc(C)c(NC(=O)C(OC(=O)c2ccc(C)s2)c2ccccc2)c1` (stereo unspecified): the max response is 6.66%.

For `COc1ccc(-c2cc(=O)c3c(O)cc(O[C@@H]4O[C@H](CO[C@@H]5O[C@@H](C)[C@H](O)[C@@H](O)[C@H]5O)[C@@H](O)[C@H](O)[C@H]4O)cc3o2)cc1O`, the max response is -0.55%.

Consider `O=c1c2sccc2nc(SCc2cc(=O)n3ccccc3n2)n1-c1ccc(Br)cc1`, for which the max response was -4.5%.

With `CCOC(=O)C1=C(C)NC2=C(C(=O)CC(C)(C)C2)C1c1ccsc1` (stereo unspecified), the max response is 8.09%.

Turning to `O=C(CN1C2=NCCN2c2ccccc21)c1cccs1`, the max response is 4.8%.

For `CCNc1c(NS(=O)(=O)c2ccc(C3CCCCC3)cc2)c(=O)oc2ccccc12`, the max response was -5.65%.

For `CN(Cc1ccccc1Cl)C(=O)C1CCC(=O)N(CCc2cccc(F)c2)C1` (stereo unspecified), the max response is 10%.

Consider `O=C(O)c1ccccc1CSc1nc2ccccc2s1`, for which the max response is 34% (active).

Take `COc1ccccc1/C=N\Nc1cc(C)nc(-n2nc(C)cc2C)n1`: the max response is -2.45%.

As to `COc1ccc(C(=O)NC2CCN(C(=O)Nc3ccc(F)cc3)CC2)cc1`, the max response is -4.59%.

As to `O=S(=O)(c1ccc(F)cc1)N1CCN=C1SCc1cccc(F)c1`, the max response is 7.74%.

With `Oc1ccc(/C=N/Nc2ccc(C(F)(F)F)cn2)cc1O`, the max response was 57.2% (active).

For `COc1ccc(Cl)cc1-n1c(C)cc(C(=O)OCC(=O)N2CC(=O)Nc3ccccc32)c1C`, the max response was 0.969%.

Take `CC1CCN(C(=O)CCc2nnc3ccc(NCc4ccco4)nn23)CC1`: the max response was -0.588%.

In the case of `Cc1nnc(-c2ccc(Oc3ccc(C)c(C)c3)c([N+](=O)[O-])c2)o1`, the max response is 4.56%.

As for `Cc1ccc(NC(=O)/C(=C\c2ccccc2)NC(=O)c2ccco2)cc1`, the max response is 0.86%.

For the compound `Cc1ccc(SCC(=O)NNC(=O)c2ccc(S(C)(=O)=O)cc2)cc1`, the max response was 5.01%.

Consider `O=C(NNC(=O)C1CCN(c2ncccn2)CC1)c1ccccc1`, for which the max response was -2.14%.

Turning to `O=C(NCc1ccccc1)C(c1ccco1)N(C(=O)c1csnn1)c1ccccc1F` (stereo unspecified), the max response is -6.55%.

On to `CC(C)N(C(=O)c1ccc(-c2ccccc2F)cc1)C(C)C`, for which the max response is -2.02%.
